Laboratory results published in ChEMBL document CHEMBL4513216, “Probing the Open Global Health Chemical Diversity Library for Multistage-Active Starting Points for Next-Generation Antimalarials” (ACS Infect Dis, 2020).
Among all 65,000 compounds or so, about 2,100 (3.2%) showed an effect of 50% or more. The median lay at about -52%. This excerpt belongs to a sample that is enriched for strong results.

System: Plasmodium falciparum
Assay: Screen against P. falciparum Asexual Blood Stage (ABS), at 5uM
Format: functional, Dd2
Conditions: tested at 5 uM

Structure (SMILES)	INHIBITION
CCN1CCN(CC(C)(O)c2cccc(C(F)(F)F)c2)CC1 (stereo not drawn)	61.4%
COc1ccc(CNCCC(=O)N2CCc3sccc3C2)cc1O	36.4%
CN(C(=O)Nc1ccncc1)C1CCN(c2ccc(Cl)cc2)CC1	-10.2%
COc1ccc(C(NCc2cccc(C#N)c2)C2CC2)cc1 (stereo not drawn)	48.3%
CC(C)c1nnc2n1CCN(C(=O)c1cc(Cl)c[nH]1)C2	5.02%
NC(=O)c1cccc(C2CCN(c3ncccn3)CC2)n1	-58%
O=C1CC(c2ccncc2)C2(CCN(CCc3ccccc3)CC2)N1 (stereo not drawn)	-55.3%
Cc1cccc2c1OCCCC2NCc1nccn1Cc1ccccc1 (stereo not drawn)	63.8%
CC(NCc1cccnc1)c1ccc(OCC(=O)NC2CC2)cc1 (stereo not drawn)	-107%
Cn1cc(S(=O)(=O)NCCc2ccsc2)cn1	-97%
Clc1ccc(CN2CCC(C3CCN(Cc4cccnc4)CC3)C2)cc1 (stereo not drawn)	64.4%
CCN1CCC2(CC1)CC(COC)N(Cc1csc(C)n1)C2 (stereo not drawn)	-19.2%
COc1ncccc1CNCc1c(C(C)C)nn(C)c1N(C)C	11%
O=C1CC(c2ccncc2)c2c(sc3c2CCCC3)N1 (stereo not drawn)	56.8%
O=C1CCC2(CCC(NCc3cccnc3)CC2)N1Cc1ccccc1 (stereo not drawn)	-16.6%
CC(C)c1cc(C(=O)NCCCN(C)C)nc(N2CCCC2)n1	52.7%
CN(C(=O)NCc1ccncc1)C1CCN(c2ccccc2)C1=O (stereo not drawn)	-128%
COC(=O)c1ncccc1N1CCN(C(=O)CN2CCOCC2)CC1	-131%
CC(Cn1cccn1)NCCCc1nc(-c2cccs2)no1 (stereo not drawn)	67.8%
CC(=O)Nn1ccc2c(nnc3c(-c4ccccc4)cnn32)c1=O	-65.6%
Cc1cc(C(=O)NCc2ccnc(N3CCOCC3)c2)c(C)s1	50.6%
COCc1ccccc1CNc1nnc(C)c(C)c1C#N	-155%
CNc1nc(C2CCN(C(=O)CC3CCCC3)C2)nc2c1CN(C)CC2 (stereo not drawn)	-4.57%
Cc1ccc(CC(=O)NCC(O)c2cccc(C(F)(F)F)c2)cn1 (stereo not drawn)	-58.1%
Cc1cc(C(=O)N2CCCC3(COCCN(CCN(C)C)C3)C2)no1 (stereo not drawn)	-49.7%
CCC1c2ccsc2CCN1C(=O)NCc1cccnc1OC (stereo not drawn)	46.8%

Structure (SMILES)	INHIBITION
CCn1ncc2c1CCCC2NCc1cccc2c1OCCCO2 (stereo not drawn)	-15.3%
CC(=O)N(C)Cc1ccccc1NC(=O)N(C)CCc1cccs1	-28.3%
O=C1CNc2ncnc(N3CCN(c4ccccc4F)CC3)c2N1	-21.3%
c1cnn(CC2CCCN2Cc2cn3ccsc3n2)c1 (stereo not drawn)	64.9%
CC1CN(C)CCN1C(=O)c1ccn(-c2cccc(F)c2)n1 (stereo not drawn)	-38.4%
CC(C)CC1CC(=O)Nc2c1cnn2Cc1ccco1 (stereo not drawn)	-129%
Cc1cccc(C(C(=O)N2CC(Oc3ccccc3F)C2)N(C)C)c1 (stereo not drawn)	2.84%
CCn1c(CN2CCN(CCOC)CC2)nc2c(F)cccc21	68.6%
Nc1ncccc1C(=O)NCc1cccc(Cl)c1	-96.4%
Cn1ccnc1-c1nc2cc(S(=O)(=O)N3CCCC3)ccc2n1C	-13.2%
Nc1cc2c(nn1)CCN(C(=O)CCC1CCCCC1)C2	-69.7%
O=S(=O)(c1ccccc1F)N1CCCC(c2nccs2)C1 (stereo not drawn)	-129%
Cc1ccccc1OCC1CCCN(C(=O)CN(C)C2CCNCC2)C1 (stereo not drawn)	57.5%
Cn1nc(CN2CCCC2)c2c1CN(c1cnccn1)CC2	-56%
CCOc1cc(C(=O)N2CCCC2)cc2occc12	-69.7%
COc1ccc(S(=O)(=O)N2CCC[C@@H]3CN(C(=O)C4CC4)C[C@@H]32)cc1	-95.9%
Cc1noc(Cl)c1CCC(=O)N1CCc2sccc2C1	54.4%
CC(C)c1nsc(N2CCCOCC2)n1	-47.6%
Cc1cc(CN2CCCC2)cc(Oc2ccc3c(c2)CC(CN)O3)c1 (stereo not drawn)	28.4%
CCn1nc(C)c(CN2CCC(c3ccn[nH]3)C2)c1C (stereo not drawn)	-30.2%
CC(C)[C@H]1CN(C2Cc3ccccc3C2)C[C@@H]1NS(C)(=O)=O	34.6%
CN(Cc1ccc(-n2cccn2)cc1)c1nc(N)nc2c1CCNCC2	58.4%
Cc1cccc(CO[C@@H]2CO[C@@]3(CCN(S(=O)(=O)N(C)C)C3)C2)n1	-44.7%
CC(NC(=O)N1CCN(c2cccs2)CC1)c1ccncc1 (stereo not drawn)	-28.9%
CN1CCN(C(=O)c2cnsn2)c2cc(F)ccc21	-79.3%
Cc1ccc(CN(CCCO)Cc2nc3ccccc3[nH]2)s1	-76.9%

Structure (SMILES)	INHIBITION
Cn1cc(C(=O)NCc2cn3c(n2)CN(C2CCOCC2)CC3)cn1	-26.8%
CCOc1ccc(N(C)Cc2nnc(C3CC3)o2)cc1	61.5%
O=C(c1cc(=O)n(-c2ccccc2)[nH]1)N1CCCC(c2ccn[nH]2)C1 (stereo not drawn)	-22.8%
Cc1ccc(C(=O)N2C[C@@H]3[C@@H](C2)OCC(=O)N3Cc2cccnc2)o1	-84.3%
Cc1cnn(CCNCc2c(C)nn(Cc3ccccc3)c2C)c1	34.2%
CC(=O)N1CCCC1c1cc(N2CCN(CC(C)(C)C)CC2)cc(C)n1 (stereo not drawn)	-126%
CN1CCN(c2ccc(Cl)cc2NC(=O)c2ccco2)CC1	42%
COCCC(=O)N1CCC2(COCc3cnc(N(C)C)nc32)C1 (stereo not drawn)	-29%
COc1cc(NC(=O)NCc2nccn2C)ccc1Br	-84.1%
CCCS(=O)(=O)N1CCC(NC(=O)c2cc3ccccc3s2)CC1	7.92%
Cc1csc(N2CCN(CC(=O)Nc3ccncc3)CC2C)n1 (stereo not drawn)	-32.7%
Cc1cc(-c2cc(S(=O)(=O)N3C[C@H](C4CC4)[C@@H](N)C3)c(C)s2)[nH]n1	62.6%
COCC(=O)N(C)Cc1nc(N2CCCC2)ncc1-c1ccncc1	-9.28%
Cc1nc(C)n(CC2CCCN(CC(=O)Nc3ccncc3)C2)n1 (stereo not drawn)	60.6%
CN1CCN(C[C@@H]2OC[C@H]3CN(Cc4cccc(F)c4)CC[C@H]32)CC1	19.2%
Cc1nnc(NCc2cccnc2OCC(F)(F)F)c(C#N)c1C	-46.2%
CN(C)C(=O)CN1CCC2(COCc3cnc(-c4ccccc4)nc32)C1 (stereo not drawn)	-24.6%
COc1ccc(CN(C)CC(O)COCc2ccccc2Cl)c(OC)c1 (stereo not drawn)	-5.65%
Cc1occc1C(=O)N1CCC2(CCN(Cc3ccccn3)C2=O)C1 (stereo not drawn)	-30.7%
Cn1nc(N2CCCC(C(=O)Nc3nc4ccccc4[nH]3)C2)ccc1=O (stereo not drawn)	-105%
CCN(Cc1cc(Cl)ccc1OC)Cc1ncnn1CC	-33.4%
CCc1ccc(C(CNC(=O)c2c(C)noc2C)N(C)C)cc1 (stereo not drawn)	-71.9%
O=C(C1CC1)N1CCCC1C1CCN(Cc2ccccc2)CC1 (stereo not drawn)	-40.8%
OC1(CN2CCCCC2)CCN(c2cccc(C(F)(F)F)n2)C1 (stereo not drawn)	60.4%
COC(=O)CN1CCN(c2nc3c(s2)c(C)nn3C)C(C)C1=O (stereo not drawn)	-88%
CNC(=O)c1nc(CN2CCOC(C(F)(F)F)C2)no1 (stereo not drawn)	-43.7%

Structure (SMILES)	INHIBITION
COc1ccc(C2CCCN2C(=O)NCCn2ccnc2)cc1OC (stereo not drawn)	-189%
CO[C@H]1CCN(Cc2ccoc2)C[C@@H]1Cc1ccccc1	67.3%
O=C(NCCN1CCCCC1)c1ccn(-c2ccccc2)n1	-37.9%
COCCn1c(-c2cccc(OC)c2)cnc1NC(=O)NCCC(C)C	-63.4%
OC1(CN2CCCC2)CCCN(Cc2ccc(F)cc2Cl)C1 (stereo not drawn)	58.3%
CC(NC(=O)N1CCN(c2cccs2)CC1)c1ccc(C#N)cc1 (stereo not drawn)	63.2%
CC(C)COCCC(=O)NCc1cn2cc(Br)ccc2n1	-27.3%
Cc1nc(N2CCC3(CCOC3)C2)c2cc[nH]c2n1 (stereo not drawn)	-21.2%
CCOc1nnc(CN2CCN(CCOC)CC2)s1	-108%
CNc1nc(C(=O)N2CCN(c3ccc(Cl)c(Cl)c3)CC2)cs1	-3.09%
Cc1ccc(F)c(N2CCCC(Nc3nccn4cnnc34)C2=O)c1 (stereo not drawn)	-141%
COCCOCC1(CNCc2cccc(OC)c2)C[C@@H](O)[C@@H](O)C1 (stereo partly drawn)	-11.2%
CN(C)c1ncc2c(n1)C1(CCN(Cc3ccccc3F)C1)COC2 (stereo not drawn)	4.25%
c1cnc(NC2COC3(CCN(Cc4ccoc4)CC3)C2)nc1 (stereo not drawn)	-27.7%
CN(CC(=O)NCC1CCCO1)Cc1nc2c(s1)CCCC2 (stereo not drawn)	-39.8%
Cc1ccc(CN2CCCC3(CCCN3S(C)(=O)=O)C2)s1 (stereo not drawn)	-71.7%
Cc1ccc(O)c(CN(CCCn2ccnc2)Cc2ccc(C)s2)c1	43%
O=S1(=O)NC(c2ccnc(N3CCOCC3)n2)=Nc2ccccc21	-15.8%
CN(C)c1nccc(N2CCO[C@H]3CN(Cc4nccn4C)C[C@H]32)n1	-73.7%
CCCC(C)NCc1cccnc1N1CCN(c2ccccn2)CC1 (stereo not drawn)	51.4%
COCC(=O)N1CCC2(COCc3cnc(N4CCOCC4)nc32)C1 (stereo not drawn)	-38%
Cc1c(C(=O)O)cnn1-c1ccc(-c2nc(C(C)(C)C)no2)cn1	-116%
COC(=O)c1ccc(CNC(C)(C)c2ccccc2OC)o1	1.74%
COc1c(CNCC(O)c2cccc(F)c2)c(C(C)C)nn1C (stereo not drawn)	63.5%
O=C(c1cc(Cl)ccc1OC1CCN(C2CCCC2)CC1)N1CCCO1	53.5%
